In all, about 1,600 compounds went through this assay and about 1,500 (94%) were called active. The set was probably picked from earlier hits. Not all results are given here. Results with a measured potency or affinity are listed apart. Records with an inconclusive call do not appear. Values without a mark were called inactive.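 The calls were made as follows: active = signal drop with fitted half-maximal concentration at most twice the top valid dose for that sample; inconclusive = flat fit between 30 and 70% inhibition, or poor curve fit; inactive = the rest.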

The nature of the assay: reduction of Shn3 3'UTR-driven luciferase in osteoblasts – cell-based, Clone20 osteoblasts, firefly luciferase, cherry-picked, dose response (AID 624132). The settings on record: Clone20 osteoblast Shn3 3'UTR firefly luciferase, 24 h; series mostly up to 35 µM; activity change, negative = inhibition: at the top concentration.
For the molecule `CC(Cc1cccs1)NC(=O)Nc1ccc(F)cc1` (stereo not drawn), the “activity change, negative = inhibition” value is -3.91%.
Take `CCN1C(=O)[C@H]2[C@@H](c3ccc(-c4ccc(OC)cc4)cc3)N3CCC[C@@]3(C(=O)OC)[C@H]2C1=O`: the “activity change, negative = inhibition” value was -16.5%.
`COc1ccc(N(C)C(=O)c2ccc3snnc3c2)cc1`: the “activity change, negative = inhibition” value was -3.31%.
For `CC(=O)N1N=C(c2ccccc2)OC1c1ccc([N+](=O)[O-])s1` (stereo not drawn) the value was -37.6%; for `Fc1ccccc1N1CCN(Cc2nc(-c3ccccc3)no2)CC1`, 24.1%.
For `O=C(COC(=O)/C=C/c1ccc(OC(F)F)cc1)Nc1ccc2[nH]c(=O)[nH]c2c1` the value was -5.42%; for `CCOc1ccc(NS(=O)(=O)c2cc(C(=O)NCCN3CCOCC3)ccc2C)cc1`, 11.4%; for `COCc1nn2c(N)c(C#N)cnc2c1-c1ccccc1`, 11.5%.
On to `NC(=O)NC(CC(=O)NCCc1ccccn1)c1ccccc1Cl` (stereo not drawn), for which the “activity change, negative = inhibition” value was 2.62%.
In the case of `CCOC(=O)c1[nH]c(C)c(/C(O)=C2\C(=O)C(=O)N(CCCN3CCOCC3)C2c2cccs2)c1C` (stereo not drawn), the “activity change, negative = inhibition” value was 29.2%.
For `Cc1cc(-n2c(C)cc(C(=O)CSc3nncn3C)c2C)no1`, the “activity change, negative = inhibition” value was 21.8%.
Regarding `CSCCC(NC(=O)c1ccccc1)C(=O)OCC(=O)N(C)CCC#N` (stereo not drawn), the activity change, negative = inhibition was 5.19% [at 8 µM].
For `COc1ccc(C(=O)OCC(=O)Nc2ccc3[nH]c(=O)[nH]c3c2)cc1` the value was 6.22%; for `Cc1csc(=O)n1CCC(=O)N(C)Cc1c(F)cccc1Cl`, 6.18%.
As for `COc1ccc(C(=O)OCC(=O)Nc2ncc([N+](=O)[O-])s2)cc1OC`, the “activity change, negative = inhibition” value was 21.4%.
For `CCCOc1ccc2oc(=O)c3c(c2c1)CCCN3C(=O)CN1CCN(c2ncccn2)CC1` the value was 125%; for `OC(c1ccccc1)C(O)C(c1ccccc1)N1CCCCC1` (stereo not drawn), -2.22%; for `COc1ccc(N2C(=O)C(CC(=O)Nc3ccccc3)N(Cc3ccc(OC)c(OC)c3)C2=O)cc1` (stereo not drawn), 7.36%.
For `CSc1cccc(NC(=O)N2CCCC(CNS(=O)(=O)Cc3ccccc3)C2)c1` (stereo not drawn) the value was -20.4%; for `CCn1cc(CNCc2cn(-c3ccccc3C)nc2-c2ccc(OC)c(F)c2)cn1`, -3.08%; for `CC(C)(C)N(Cc1ccccc1)C(=O)COC(=O)CCc1c[nH]c2ccccc12`, -6.52%.
For `Oc1c(C(c2cccs2)N2CCC3(CC2)OCCO3)sc2ncnn12` (stereo not drawn) the value was -5.82%; for `COc1ccc(S(=O)(=O)NCCC(=O)OCC(=O)NC2CC2)cc1`, 79.6%; for `CC1=NN(c2cccc([N+](=O)[O-])c2)C(=O)C1`, 4.22%.
In the case of `CN=C1c2cc3cc(OC)ccc3n2CCN1Cc1ccccc1`, the “activity change, negative = inhibition” value was -18.3%.
`Cc1noc(C)c1COC(=O)[C@@H](NC(=O)c1ccccc1)C(C)C`: the “activity change, negative = inhibition” value is -11.5%.
Turning to `CCCCC[C@H]1CN(Cc2ccc(OC)cc2)C(=O)[C@@H]1CC(=O)NCc1ccccc1`, the “activity change, negative = inhibition” value was -56.9%.
For `Cc1ccc(NC(=O)CN(C)C(=O)COc2cc(F)ccc2[N+](=O)[O-])cc1` the value was -9.91%.

The values are drawn from PubChem BioAssay AID624132 (Broad Institute, 2012).
